We go through 29 compounds from PubChem BioAssay (EPA / NIEHS).

Molecules are shown by their SMILES. Results filed as inconclusive are left out. Calls of active or inactive are those of the source. Rule for the calls: active = hit-call score of the fitted dose curve at least 0.9, where 1 is the maximum; inconclusive = response in the unintended direction; inactive = score below 0.9.

chimpanzee Androgen Receptor (AR), AR (gene 747460), sequence (O97775 whole entry, looked up): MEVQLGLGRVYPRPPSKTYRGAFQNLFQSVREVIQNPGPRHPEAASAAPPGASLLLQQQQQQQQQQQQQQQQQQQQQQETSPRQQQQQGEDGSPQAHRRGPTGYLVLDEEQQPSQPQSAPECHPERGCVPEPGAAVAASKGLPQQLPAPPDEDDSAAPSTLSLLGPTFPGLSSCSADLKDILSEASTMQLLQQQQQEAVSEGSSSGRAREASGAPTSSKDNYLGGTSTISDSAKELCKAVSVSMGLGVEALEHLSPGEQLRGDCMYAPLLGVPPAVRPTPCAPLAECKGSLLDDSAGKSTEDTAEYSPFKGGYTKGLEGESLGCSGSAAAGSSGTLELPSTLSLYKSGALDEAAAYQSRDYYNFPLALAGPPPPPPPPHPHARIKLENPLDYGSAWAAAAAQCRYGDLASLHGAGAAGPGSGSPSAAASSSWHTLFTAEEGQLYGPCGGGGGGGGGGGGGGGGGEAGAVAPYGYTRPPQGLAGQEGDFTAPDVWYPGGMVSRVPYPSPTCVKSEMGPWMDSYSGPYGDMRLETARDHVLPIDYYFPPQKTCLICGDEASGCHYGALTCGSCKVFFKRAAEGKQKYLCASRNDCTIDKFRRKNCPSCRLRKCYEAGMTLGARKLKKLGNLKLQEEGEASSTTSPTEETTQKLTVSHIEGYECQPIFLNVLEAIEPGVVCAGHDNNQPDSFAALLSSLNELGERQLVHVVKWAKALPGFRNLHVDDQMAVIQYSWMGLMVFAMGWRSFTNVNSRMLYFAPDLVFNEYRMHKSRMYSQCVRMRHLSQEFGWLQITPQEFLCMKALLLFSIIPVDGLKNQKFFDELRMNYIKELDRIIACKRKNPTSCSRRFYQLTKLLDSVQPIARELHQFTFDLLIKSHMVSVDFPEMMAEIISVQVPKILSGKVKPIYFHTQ

For the first test, the target named is bovine Estrogen Receptor (ER), ESR1 (gene 407238) (UniProt P49884). As to the kind of experiment: NVS_NR_bER: NovaScreen (NVS) Nuclear Receptor Binding Assay for bovine Estrogen Receptor (ER) (AID 2283345).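 Note: actives lower the bound radioligand count which means they displace the ER ligand.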 The method in brief: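 Bovine uterine membranes; tritiated or iodinated radioligand; competitive displacement; 18 h; scintillation read; DMSO negative control; 25 uM duplicates, then concentration series for actives.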
bovine Estrogen Receptor (ER), ESR1 (gene 407238), sequence (P49884 whole entry, looked up): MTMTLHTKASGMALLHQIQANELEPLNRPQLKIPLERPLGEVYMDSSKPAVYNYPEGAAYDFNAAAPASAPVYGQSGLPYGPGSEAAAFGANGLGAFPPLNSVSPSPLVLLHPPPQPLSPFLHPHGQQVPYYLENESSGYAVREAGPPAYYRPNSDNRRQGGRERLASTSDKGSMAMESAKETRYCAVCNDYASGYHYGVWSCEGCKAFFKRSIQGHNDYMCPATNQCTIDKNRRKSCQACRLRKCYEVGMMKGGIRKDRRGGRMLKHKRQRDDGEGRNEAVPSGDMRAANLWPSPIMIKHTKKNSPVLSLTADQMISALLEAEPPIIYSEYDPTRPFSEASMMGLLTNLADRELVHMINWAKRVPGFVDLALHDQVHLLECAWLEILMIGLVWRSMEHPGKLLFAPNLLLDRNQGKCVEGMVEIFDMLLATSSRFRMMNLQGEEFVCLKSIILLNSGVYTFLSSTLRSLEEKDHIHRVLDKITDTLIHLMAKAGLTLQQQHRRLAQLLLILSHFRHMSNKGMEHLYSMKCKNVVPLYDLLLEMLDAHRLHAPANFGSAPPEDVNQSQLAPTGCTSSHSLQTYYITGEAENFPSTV
Consider `COc1ccc(-c2coc3cc(O)cc(O)c3c2=O)cc1`, for which the concentration at half-maximal activity (AC50) is 14.6 µM (active).
Still for that read-out and setting: to `CC(CCC(=O)O)(c1ccc(O)cc1)c1ccc(O)cc1` belongs 12.2 µM (active).
Consider `CC(C)(c1ccccc1)c1ccc(Nc2ccc(C(C)(C)c3ccccc3)cc2)cc1`, for which the compound was called inactive.
`CCCCCCCCCC[N+](C)(CCCCCCCCCC)CCC[Si](OC)(OC)OC`: the result was inactive.
On to `O=C(O)C1CCC(C(=O)O)CC1` (stereo not drawn), for which the compound was called inactive.
Still for that read-out and setting: with `C=CC(=O)OCCCCCCOC(=O)C=C` the entry was “inactive”.
Still for that read-out and setting: with `CCCCCCCCCCCCCCCCCCOS(=O)(=O)O` the entry was “inactive”; with `O=S(=O)(O)c1ccc(Nc2nc(Nc3ccc(C=Cc4ccc(Nc5nc(Nc6ccc(S(=O)(=O)O)cc6)nc(N(CCO)CCO)n5)cc4S(=O)(=O)O)c(S(=O)(=O)O)c3)nc(N(CCO)CCO)n2)cc1`, “inactive”; with `Oc1ccc(-c2ccccc2)c(Cl)c1`, “inactive”.
The same measure, in the same setting: to `CC(C)(C)NC(=O)[C@H]1CC[C@H]2[C@@H]3CC[C@H]4NC(=O)C=C[C@]4(C)[C@H]3CC[C@]12C` belongs “inactive”; to `C=C1C[C@H]2[C@@H]3C=C(C)C4=CC(=O)CC[C@]4(C)[C@H]3CC[C@]2(C)[C@@]1(OC(C)=O)C(C)=O`, “inactive”; to `CC(C)c1ccc(O)c(C(C)C)c1`, “inactive”.
With `CCCCCCCCCCCCc1ccc(O)cc1`, the AC50 was 10.7 µM (active).
Same read-out and setting: with `CC(C)(C)C1CCC(=O)CC1` the figure was 25 µM (active).
Consider `C[Si](C)(C)N[Si](C)(C)C`, for which the call was inactive.
The same measure, in the same setting: with `c1ccc(Nc2cccc3ccccc23)cc1` the entry was “inactive”; with `N#Cc1ccc(C2CCCc3cncn32)cc1` (stereo not drawn), “inactive”; with `CC(=O)OCc1ccccc1`, “inactive”.
Consider `C=CC(=O)OCC(C)OCC(C)OCC(C)OC(=O)C=C` (stereo not drawn), for which the compound was classed as inactive.
Turning to `O=C(Nc1ccccc1)c1cc(Cl)ccc1O`, the compound was classed as inactive.
On the same count and under the same terms, to `Nc1ccc(O)c([N+](=O)[O-])c1` belongs “inactive”.
On the same count and under the same terms, with `CC(C)=CCCC(C)=CC#N` the entry was “inactive”.

Another test concerns the target chimpanzee Androgen Receptor (AR), AR (gene 747460) (UniProt O97775). Briefly: NVS_NR_cAR: NovaScreen (NVS) Nuclear Receptor Binding Assay for chimpanzee Androgen Receptor (AR) (AID 2283346). The method in brief: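 Cell-free radioligand displacement using receptor protein extracted from Sf9/Sf21 cells; bound radioligand measured by scintillation counting 72 hours after chemical dosing. Loss of signal versus DMSO baseline indicates binding; primary screen single-concentration in duplicate at 25 uM, actives followed in concentration series.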
As for `CN(C)c1ccc2nc3ccc(=[N+](C)C)cc-3sc2c1`, the AC50 is 11.2 µM (active).
Consider `CC(=O)OC(C)c1ccccc1` (stereo not drawn), for which the outcome was inactive.
Turning to `Oc1ccc(-c2ccccc2)c(Cl)c1`, the concentration at half-maximal activity (AC50) is 14.1 µM (active).
As for `CC(C)(C)NC(=O)[C@H]1CC[C@H]2[C@@H]3CC[C@H]4NC(=O)C=C[C@]4(C)[C@H]3CC[C@]12C`, the outcome was inactive.
Take `C=C1C[C@H]2[C@@H]3C=C(C)C4=CC(=O)CC[C@]4(C)[C@H]3CC[C@]2(C)[C@@]1(OC(C)=O)C(C)=O`: the AC50 was 0.33 µM (active).
Consider `CC(C)c1cc(C(C)C)cc(C(C)C)c1`, for which the call was inactive.
Same read-out and setting: to `CCN1CN(CC)CN(CC)C1` belongs “inactive”.
With `CC1(C)CC(O)CC(C)(C)N1[O]`, the compound was called inactive.
Still for that read-out and setting: with `CCCCCC[C@@H](O)C/C=C\CCCCCCCC(=O)OCC(O)CO` (stereo partly drawn) the entry was “inactive”.
With `C=CC(=O)OCC(C)OCC(C)OCC(C)OC(=O)C=C` (stereo not drawn), the AC50 was 6.29 µM (active).
Still for that read-out and setting: with `Oc1ccccc1Cc1ccccc1O` the figure was 25 µM (active).

The term AC50 denotes the concentration at which the activity in the assay is half-maximal.
